Inconclusive results are not listed. Active and inactive are the calls of the source. Calls come from the whole dose curve; as a rule, active = well fitted inhibition curve with a large enough effect; inconclusive = small, poorly fitted or top-dose-only effect; inactive = flat fitted curve, though single readings scatter.
How the values were obtained:
Experiment in all cases: qHTS profiling for inhibitors of Plasmodium falciparum proliferation (AID 504749); note: nearly all actives have a fitted effect of over 60% in size
Details in all cases: P. falciparum in erythrocytes, SYBR Green DNA, 72 h; series mostly up to 28.7 µM
3D7 = tested on: 3D7
How it was run: (§1)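 Readout was DNA-dye fluorescence from lysed cultures, ex 485/em 535 nm. Parasitized red cells had grown 72 h with compound; data scaled between 0.29 uM artemisinin and DMSO wells and corrected using vehicle-only plates.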

7G8 = tested on: 7G8
How it was run: as §1

AS120 = tested on: AS120
How it was run: as §1

ATS189 = tested on: ATS189
How it was run: as §1

CP185 = tested on: CP185
How it was run: as §1

CP191 = tested on: CP191
How it was run: as §1

CP192 = tested on: CP192
How it was run: as §1

CP194 = tested on: CP194
How it was run: as §1

CP201 = tested on: CP201
How it was run: as §1

CP203 = tested on: CP203
How it was run: as §1

CP247 = tested on: CP247
How it was run: as §1

CP286 = tested on: CP286
How it was run: as §1

CP305 = tested on: CP305
How it was run: as §1

DFO2036 = tested on: DFO2036
How it was run: as §1

DIV30 = tested on: DIV30
How it was run: as §1

HB3 = tested on: HB3
How it was run: as §1

P94_40 = tested on: P94_40
How it was run: as §1

PC49 = tested on: PC49
How it was run: as §1

TAB109 = tested on: TAB109
How it was run: as §1

TAB113 = tested on: TAB113
How it was run: as §1

Measured: Potency

COC(=O)[C@@H]1[C@@H]2C[C@H]3c4[nH]c5ccccc5c4CCN3C[C@@H]2CC[C@@H]1O
inactive: 3D7 | 7G8 | AS120 | ATS189 | CP185 | CP191 | CP192 | CP194 | CP201 | CP203 | CP247 | CP286 | CP305 | DFO2036 | DIV30 | HB3 | P94_40 | PC49 | TAB109 | TAB113

Source: PubChem BioAssay (NCATS)
